Measured values taken from PubChem BioAssay (NCATS).
Results filed as inconclusive are left out. The source made the active and inactive calls. The call rests on the fitted dose curve; in most records, active means well fitted inhibition curve with a large enough effect; inconclusive means small, poorly fitted or top-dose-only effect; inactive means flat fitted curve, though single readings scatter.

Legend:
HACAT [1] = test: qHTS assay to identify novel small-molecules to repurpose for Merkel cell carcinoma treatment (AID 1296009); conditions: MCC and control cell lines, CellTiter-Glo viability, 72 h; at 44.8 µM (top of the series) unless noted; on activity change, negative = cytotoxicity: on the % scale 0 is the no-effect control and ±100 the full control effect
Summary of the method: (§1)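 Cells exposed to NPC (8-point) and MIPE (11-point) compound dilutions for 72 hr at 37 degree celsius; viability read by CellTiter-Glo luminescence, normalized to no-cell and DMSO in-plate controls.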

MCC-13 = test: as above; conditions: MCC and control cell lines, CellTiter-Glo viability, 72 h; series mostly up to 46 µM
Summary of the method: as §1

MCC-26 = test: as above; conditions: MCC and control cell lines, CellTiter-Glo viability, 72 h; series mostly up to 46 µM
Summary of the method: as §1

MKL-1 = test: as above; conditions: MCC and control cell lines, CellTiter-Glo viability, 72 h; series mostly up to 46 µM
Summary of the method: as §1

P94_40 = test: qHTS profiling for inhibitors of Plasmodium falciparum proliferation (AID 504749); further: potency means the concentration at half of the fitted maximal effect; conditions: P. falciparum in erythrocytes, SYBR Green DNA, 72 h; series mostly up to 28.7 µM
Summary of the method: (§2)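 P. falciparum-infected erythrocytes (0.3% parasitemia, 2.5% hematocrit final) were exposed to compounds for 72 h at 37 C in 5% CO2, then lysed with SYBR Green buffer overnight at room temperature; parasite DNA fluorescence was normalized to artemisinin and DMSO controls.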

PAD = test: as above; conditions: P. falciparum in erythrocytes, SYBR Green DNA, 72 h; series mostly up to 28.7 µM
Summary of the method: as §2

PC15 = test: as above; conditions: P. falciparum in erythrocytes, SYBR Green DNA, 72 h; series mostly up to 28.7 µM
Summary of the method: as §2

PC26 = test: as above; conditions: P. falciparum in erythrocytes, SYBR Green DNA, 72 h; series mostly up to 28.7 µM
Summary of the method: as §2

PC49 = test: as above; conditions: P. falciparum in erythrocytes, SYBR Green DNA, 72 h; series mostly up to 28.7 µM
Summary of the method: as §2

SC27B = test: as above; conditions: P. falciparum in erythrocytes, SYBR Green DNA, 72 h; series mostly up to 28.7 µM
Summary of the method: as §2

TAB109 = test: as above; conditions: P. falciparum in erythrocytes, SYBR Green DNA, 72 h; series mostly up to 28.7 µM
Summary of the method: as §2

TAB113 = test: as above; conditions: P. falciparum in erythrocytes, SYBR Green DNA, 72 h; series mostly up to 28.7 µM
Summary of the method: as §2

TAB165 = test: as above; conditions: P. falciparum in erythrocytes, SYBR Green DNA, 72 h; series mostly up to 28.7 µM
Summary of the method: as §2

W2 = test: as above; conditions: P. falciparum in erythrocytes, SYBR Green DNA, 72 h; series mostly up to 28.7 µM
Summary of the method: as §2

HaCat [2] = test: Cytotoxic Profiling of Annotated Libraries Using Quantitative High-Throughput Screening (AID 1296008); conditions: Five cell lines viability, CellTiter-Glo ATP luminescence, 48-72 h; max response: stronger effect = lower value; on max response: on the % scale 0 is the no-effect control and ±100 the full control effect
Summary of the method: (§3)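 Compounds were pin-transferred onto cells and incubated 48 or 72 hr at 37 degree Celsius, 95% humidity. CellTiter-Glo was added, plates sat 10 min at room temperature, then ATP-coupled luminescence was imaged as the viability read-out.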

KB-3-1 = test: as above; conditions: Five cell lines viability, CellTiter-Glo ATP luminescence, 48-72 h; max response: stronger effect = lower value
Summary of the method: as §3

NIH3T3 = test: as above; conditions: Five cell lines viability, CellTiter-Glo ATP luminescence, 48-72 h; max response: stronger effect = lower value
Summary of the method: as §3

HEK293 = test: as above; conditions: Five cell lines viability, CellTiter-Glo ATP luminescence, 48-72 h; max response: stronger effect = lower value
Summary of the method: as §3

HEK293T = test: qHTS assay to identify novel small-molecules to repurpose for Merkel cell carcinoma treatment (AID 1296009); conditions: MCC and control cell lines, CellTiter-Glo viability, 72 h; at 44.8 µM (top of the series) unless noted; on activity change, negative = cytotoxicity: on the % scale 0 is the no-effect control and ±100 the full control effect
Summary of the method: as §1
Further: nearly all actives have a fitted effect of over 60% in size.

CC(C)NCC(O)c1cc(O)cc(O)c1 (stereo not drawn)
inactive: outcome (HACAT [1]) | Potency (MCC-13) | Potency (MCC-26) | Potency (MKL-1)

CC[N+](C)(C)c1cccc(O)c1
inactive: Potency (P94_40) | Potency (PAD) | Potency (PC15) | Potency (PC26) | Potency (PC49) | Potency (SC27B) | Potency (TAB109) | Potency (TAB113) | Potency (TAB165) | Potency (W2)

NC1=NCC2c3ccccc3Cc3ccccc3N12 (stereo not drawn)
inactive: Potency (P94_40) | Potency (PAD) | Potency (PC15) | Potency (PC26) | Potency (PC49) | Potency (SC27B) | Potency (TAB109) | Potency (TAB113) | Potency (TAB165) | Potency (W2) | max response (HaCat [2]) -7.94% | max response (KB-3-1) -4.43% | max response (NIH3T3) -2.29% | Potency (MCC-13) | Potency (MCC-26) | Potency (MKL-1)

CSc1ccc(C(=O)c2[nH]c(=O)[nH]c2C)cc1
inactive: Potency (P94_40) | Potency (PAD) | Potency (PC15) | Potency (PC26) | Potency (PC49) | Potency (SC27B) | Potency (TAB109) | Potency (TAB113) | Potency (TAB165) | Potency (W2) | outcome (HACAT [1]) | Potency (MCC-13) | Potency (MCC-26) | Potency (MKL-1)

CN1CCN(CC(=O)N2c3ccccc3C(=O)Nc3cccnc32)CC1
inactive: Potency (P94_40) | Potency (PAD) | Potency (PC15) | Potency (PC26) | Potency (PC49) | Potency (SC27B) | Potency (TAB109) | Potency (TAB113) | Potency (TAB165) | Potency (W2) | outcome (HACAT [1]) inactive [at 4.96 µM] | activity change, negative = cytotoxicity (MCC-13) 8.41% [at 4.84 µM] | activity change, negative = cytotoxicity (MCC-26) 1.14% [at 4.84 µM] | activity change, negative = cytotoxicity (MKL-1) -1.15% [at 4.84 µM]

CCOC(=O)C1=C(C)NC(C)=C(C(=O)OC)C1c1cccc(Cl)c1Cl (stereo not drawn)
inactive: Potency (P94_40) | Potency (PAD) | Potency (PC15) | Potency (PC49) | Potency (TAB109) | Potency (TAB113) | outcome (HaCat [2]) | max response (KB-3-1) -8.74% | outcome (HACAT [1]) | Potency (MCC-13) | Potency (MCC-26) | Potency (MKL-1)

Cc1nc2ccccn2c(=O)c1CCN1CCC(C(=O)c2ccc(F)cc2)CC1
active: Potency (W2) 6.01 µM
inactive: Potency (PC26) | Potency (SC27B) | Potency (TAB113) | max response (HaCat [2]) -15.4% | max response (KB-3-1) -5.16% | max response (NIH3T3) -5.4% | Potency (MCC-13) | Potency (MCC-26) | Potency (MKL-1)

COCCOC(=O)C1=C(C)NC(C)=C(C(=O)OC(C)C)C1c1cccc([N+](=O)[O-])c1 (stereo not drawn)
inactive: Potency (PC49) | outcome (HaCat [2]) | max response (NIH3T3) -6.33% | outcome (HACAT [1]) | Potency (MCC-13) | Potency (MCC-26)
active: Potency (PC26) 12 µM | Potency (TAB165) 10 µM

C[C@]12CCC(=O)C=C1CC[C@@H]1[C@@H]2C(=O)C[C@@]2(C)[C@H]1CC[C@]2(O)C(=O)CO
inactive: outcome (HEK293) | max response (NIH3T3) 1.17% | outcome (HEK293T) | Potency (MCC-13) | Potency (MCC-26) | Potency (MKL-1)

C[N+](C)(C)CCCCCCCCCC[N+](C)(C)C
active: Potency (P94_40) 2.51 µM | Potency (PAD) 2.24 µM | Potency (PC15) 8.91 µM | Potency (PC26) 6.01 µM | Potency (PC49) 3.98 µM | Potency (SC27B) 3.98 µM | Potency (TAB109) 3.55 µM | Potency (TAB113) 2.82 µM | Potency (TAB165) 3.16 µM | Potency (W2) 4.78 µM

NS(=O)(=O)c1cc2c(cc1Cl)NC(C1CC3C=CC1C3)NS2(=O)=O (stereo not drawn)
inactive: Potency (P94_40) | Potency (PAD) | Potency (PC15) | Potency (PC26) | Potency (PC49) | Potency (SC27B) | Potency (TAB109) | Potency (TAB113) | Potency (TAB165) | outcome (HEK293) | outcome (HEK293T) | Potency (MCC-13) | Potency (MCC-26) | Potency (MKL-1)
